Screens deposited in PubChem by National Center for Advancing Translational Sciences (NCATS).
A selection: hits, their analogues and other compounds. The true share with any hit is near 10%.
3T3 cytotox: cytotoxic compounds in NIH 3T3 cells; 94,000 compounds, 4.3% hits; AID 1345082; Potency, µM (highest dose often 96.7 µM), actives largely listed as inhibitors; NIH 3T3 viability, CellTiter-Glo ATP luminescence, 48-72 h; further: nearly all actives have a fitted effect of over 55% in size
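First NIH 3T3 cells are plated at 400 cells/well; next compound is pinned in; then plates incubate 48 or 72 hr at 37 °C; finally CellTiter-Glo is added and luminescence read after 10 min.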
GPT2 inhibitor: inhibitors of human GPT2 alanine aminotransferase; Recombinant GPT2, coupled pyruvate oxidase/HRP Amplex Red fluorescence; Q8TD30; 100,000 compounds, 0.25% hits; AID 1671188; Potency, µM (doses to about 57.7 µM), actives largely listed as inhibitors; further: nearly all actives have a fitted effect of over 60% in size
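Fluorescence read-out: pyruvate from GPT2 turnover coupled to pyruvate oxidase, HRP and Amplex Red (0.2mM ThPP, 0.2U/mL PO and HRP, 50uM Amplex final). Substrates 250uM a-KG, 2mM L-alanine; enzyme 10ng/uL; 30 min RT.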
HEK cytotox: cytotoxic compounds in HEK 293 cells. 94,000 compounds, 6.6% hits. Potency, µM (series often up to 115 µM), usual class: inhibitors. HEK 293 viability, ATP luminescence (CellTiter-Glo), 48-72 h; further: nearly all actives have a fitted effect of over 60% in size
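250 HEK 293 cells/well; compound by pintool; incubated 48 or 72 hr at 37 degree Celsius; CellTiter-Glo added, 10 min RT, luminescence imaged.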
NPR1 antag: human Npr1 receptor antagonism; P16066; HEK293 hNpr1 GloSensor cGMP, ANP-stimulated luminescence; Potency, µM (series often up to 46.3 µM), most hits filed as inhibitors; 76,000 compounds, 1.6% hits; AID 1347048; calls by dose curve; further: nearly all actives have a fitted effect of over 60% in size
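Compound pre-incubated 30 min at room temperature on GloSensor-loaded HEK293 cells stably carrying hNpr1 and the pGS-40F cGMP biosensor. Stimulation uses hNppA at 0.1 nM final; luminescence is taken at baseline and 20 min post-agonist.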
FLuc inh-1: Photinus pyralis luciferase inhibition | P08659 | purified P. pyralis luciferase, luminescence, biochemical | Potency, µM (highest dose often 115 µM), hits mostly inhibitors | 76,000 compounds, 2.5% hits; further: nearly all actives have a fitted effect of over 65% in size
Target sequence (P08659 whole entry, looked up): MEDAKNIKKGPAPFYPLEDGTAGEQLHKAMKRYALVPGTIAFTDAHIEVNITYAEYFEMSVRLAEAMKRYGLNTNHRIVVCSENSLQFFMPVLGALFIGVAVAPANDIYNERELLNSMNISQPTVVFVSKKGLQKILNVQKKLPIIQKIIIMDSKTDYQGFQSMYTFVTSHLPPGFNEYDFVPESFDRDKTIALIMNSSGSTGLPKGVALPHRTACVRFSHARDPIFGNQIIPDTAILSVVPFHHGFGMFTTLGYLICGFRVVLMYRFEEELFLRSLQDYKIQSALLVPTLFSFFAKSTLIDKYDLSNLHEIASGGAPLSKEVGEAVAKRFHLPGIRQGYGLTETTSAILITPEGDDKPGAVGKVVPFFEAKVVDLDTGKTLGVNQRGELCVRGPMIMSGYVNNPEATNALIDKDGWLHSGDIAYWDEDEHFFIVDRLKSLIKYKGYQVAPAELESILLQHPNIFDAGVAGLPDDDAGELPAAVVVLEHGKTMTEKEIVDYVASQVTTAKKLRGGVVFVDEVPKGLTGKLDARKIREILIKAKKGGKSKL
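Biochemical qHTS: compound (6-point titration) added to 10uM D-luciferin plus 10uM ATP in Tris acetate pH 7.5 buffer with Mg, Tween-20 and BSA, then purified enzyme at 10nM; light output imaged.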
FLuc SDR no ATP: stabilizes firefly luciferase without ATP | shares compounds with FLuc inh-1 | Purified FLuc-C-HiBiT, Nano-Glo HiBiT luminescence, no ATP | Potency, µM (doses to about 32.7 µM), usual class: activators | 1,300 compounds, 7.8% hits | AID 1963318; further: nearly all actives have a fitted effect of over 55% in size
FLuc SDR ATP: stabilizes firefly luciferase with ATP present | 1,300 compounds, 8.7% hits | Potency, µM (highest dose often 32.7 µM), most hits filed as activators | shares compounds with FLuc inh-1 | AID 1963319 | purified FLuc-C-HiBiT + ATP, HiBiT complementation luminescence;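 further: signal reports ligand binding via conformational change of the enzyme rather than luciferase catalysis; nearly all actives have a fitted effect of over 55% in size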
FLuc inh-2: inhibitors of firefly luciferase enzymatic activity; Potency, µM (highest dose often 32.7 µM), usual class: inhibitors; shares compounds with FLuc inh-1; AID 1963320; purified FLuc-C-HiBiT enzyme, luciferin luminescence; 1,300 compounds, 42% hits; further: nearly all actives have a fitted effect of over 70% in size
Numbers stand for hits; – = inactive; ? = inconclusive; · = no result shown. Unless noted, the call rests on the fitted dose curve; in most records, active means well fitted curve in the direction sought with a large enough effect; inconclusive means small, poorly fitted or top-dose-only effect, or another doubt; inactive means no such curve, though single readings can be large; an effect the other way counts as inactive or inconclusive.

SMILES | 3T3 cytotox | GPT2 inhibitor | HEK cytotox | NPR1 antag | FLuc inh-1 | FLuc SDR no ATP | FLuc SDR ATP | FLuc inh-2
CCOC(=O)c1cccc(NC(=O)c2c(OC)cc(=O)n3c2CCCC3)c1 | – | – | ? | – | – | · | · | ·
CN(C)C(=O)N1CCN(c2nccc(Nc3ccccc3F)n2)CC1 | – | – | – | · | · | · | · | ·
Cc1cc(CNC(=O)C2(C(N)=O)CC2)c2[nH]c(-c3ccccc3)c(C)c2c1 | ? | – | 22µM | ? | 13µM | – | ? | 11µM
C#CCNC(=O)C1CCN(Cc2ccccc2-c2cccnc2)CC1 | – | – | – | · | · | · | · | ·
CC(C)(C)CC(=O)Nc1ccc([C@@H](O)[C@H]2COCC(=O)N2Cc2cccnc2)cc1 | – | – | – | – | – | · | · | ·
CCn1ccnc1C1CCN(c2nc3ccccc3s2)CC1 | – | – | ? | ? | 3.16µM | – | – | ?
O=C(N[C@@H]1CCC[C@@H]1C(=O)NCCCc1ccccc1)c1ccncc1 | – | – | – | – | – | · | · | ·
Cc1ccc(-c2cccc(CN3CCCC3C(=O)NC3CCCCC3)c2)cc1Cl (stereo not given) | – | · | – | · | · | · | · | ·
CN(C)c1ccc(-c2nc3ccccn3c2Nc2ccc3c(c2)OCCO3)cc1 | · | · | · | · | · | – | – | 11µM
CCOc1ccc(NC(=O)c2ccc3c(c2)N(CC)C2CCCCCN2C3=O)cc1 (stereo not given) | ? | – | ? | – | – | · | · | ·
O=S(=O)(Cc1ccccc1)N1C[C@@H](F)[C@@H](OCc2nc3ccccc3o2)C1 | ? | – | ? | – | – | · | · | ·
COc1ccc(Cn2c(=O)c(C(=O)N3CCN(C(=O)c4ccccc4F)CC3)nc3cccnc32)cc1 | ? | – | – | · | · | · | · | ·
COc1ccccc1-c1ccc(C(=O)N2CCC(C(=O)N3CCC(c4ccccc4)CC3)CC2)cc1 | ? | – | ? | · | · | · | · | ·
CN1CCN(Cc2ccc(Nc3cnc4ccc(N5CCOCC5)nn34)cc2)CC1 | – | ? | ? | – | – | · | · | ·
O=C(NC(C(=O)NCc1ccccc1)C1CCN(C(=O)c2ccc(F)cc2)CC1)c1ccccc1 (stereo not given) | – | – | – | – | – | · | · | ·
COc1ccc(/C=C/c2ccc3c(c2)C(=O)N2CC[C@H](NC(=O)CCC(=O)O)[C@H]2C(=O)N3)cc1 | – | – | – | – | 6.3µM | ? | ? | ?
N#Cc1c(-n2ncnc2-c2ccccc2Cl)sc2c1CCCCC2 | · | · | · | · | · | – | ? | 2.2µM
COc1ccccc1N1CCN(C(=O)C[C@@H]2CCNC[C@@H]2Cc2cc(-c3ccc(F)cc3)on2)CC1 | ? | – | ? | – | – | · | · | ·
CCc1nn(-c2ccc(F)cc2)c(Oc2ccccc2)c1CCC(=O)N1CCCC1 | ? | ? | 45µM | – | – | · | · | ·
COc1ccc(-c2[nH]nc3ncc(-c4cccc(N(C)C)c4)nc23)c(C)c1 | ? | – | ? | – | – | · | · | ·
Cc1ccc(-n2ncc3c(NC4CCCCC4)ncnc32)cc1Cl | · | · | · | · | · | – | ? | 2.79µM
Cc1cc(CNC(=O)[C@@H]2CCC[C@@H](NC(=O)C3CC3)CN(C)C(=O)C2)no1 | – | – | – | – | – | · | · | ·
Cc1cccc(C(=O)N2CC(N(C)Cc3cccnc3)C2)c1 | – | ? | – | – | – | · | · | ·
CCN1CCN(CCNC(=O)c2cccc3c2CCN3C(=O)Nc2ccc(C)cc2)CC1 | ? | – | ? | ? | 2µM | ? | 1.6µM | 1.1µM
COc1ccc(NC(=O)Cc2c[nH]c3ncc(-c4ccccc4)cc23)cc1 | ? | – | – | – | – | · | · | ·
SMILES | 3T3 cytotox | GPT2 inhibitor | HEK cytotox | NPR1 antag | FLuc inh-1 | FLuc SDR no ATP | FLuc SDR ATP | FLuc inh-2
CNC(=O)c1cccc(-c2cnc(Nc3cccnc3OC)c3c2CCO3)c1 | 45µM | – | 28µM | ? | 3.5µM | – | – | 5.1µM
CN1CCC2(Cc3ccccc3CN(C(=O)CCN)C2)C1 (stereo not given) | – | – | ? | · | · | · | · | ·
C=CCNC(=O)Nc1nc2c(s1)C[C@]1(C)CC[C@@H]3[C@H](OC(=O)[C@H]3C)[C@H]1[C@@H]2C | – | – | ? | – | 16µM | · | · | ·
O=C(CCc1ccccc1)NCc1nnc2c(-c3nc(C4CC4)no3)cccn12 | – | – | – | – | – | · | · | ·
O=C(Nc1ccccc1C(=O)O)c1cccc(S(=O)(=O)N2CCCC2)c1 | · | · | · | · | · | – | – | ?
O=C1CC(c2nc(-c3ccc4nc[nH]c4c3)no2)CN1Cc1cccnc1 (stereo not given) | – | – | – | – | – | · | · | ·
COc1ccc(CCNC(=O)c2nc3sccn3c2-c2ccc(OC)cc2)cc1 | ? | – | ? | · | · | · | · | ·
Cc1noc(C)c1CC(=O)N1CCOc2c(cc(-c3nc4ccccc4s3)cc2OC2CCOC2)C1 (stereo not given) | · | · | · | · | · | – | – | –
CN1C[C@@H](NS(=O)(=O)c2ccc(F)cc2)C[C@H]1c1nc(-c2cccnc2)no1 | – | – | – | – | – | · | · | ·
O=C(Cc1cccc(F)c1)N1CCC(Cc2nc(-c3cnccn3)no2)CC1 | ? | – | – | – | – | · | · | ·
CCOc1ccc(NC(=O)Cn2c(C)cc3nc4n(c(=O)c32)CCCC4)cc1 | – | – | – | – | – | · | · | ·
COc1ccc(Nc2ccnc(N3CCC(NC(=O)Nc4ccccc4)CC3)n2)cc1 | ? | – | ? | · | · | · | · | ·
COc1ccc(C(=O)N[C@@H]2CN(Cc3cccnc3)C[C@H]2CN(C)C)cc1OC | – | – | – | – | – | · | · | ·
CNC(=O)[C@@H]1CN(Cc2ccc(OC)c(OC)c2Cl)C[C@H]1CO | – | – | – | – | – | · | · | ·
COc1cccc(CC(=O)N2CCCCCNC(=O)[C@@H]3CCC[C@@H]32)c1 | – | – | – | – | – | · | · | ·
CSc1ccc(-c2cccc(C(=O)NCC(=O)NCc3ccc4c(c3)OCO4)c2)cc1 | – | – | ? | · | · | · | · | ·
CC(C)CN(Cc1ccncc1)C1CN(C(=O)CCCc2ccccc2)C1 | – | – | ? | · | · | · | · | ·
CNC(=O)c1cccc(-c2cnc(Nc3ccccc3)c3c2CCO3)c1 | 35µM | – | 89µM | – | 8.9µM | – | – | ?
Cc1cc(C)cc(C(=O)N2CCC(Cc3nc(-c4cnccn4)no3)CC2)c1 | – | – | – | – | – | · | · | ·
CC(C)c1ccc(NC(=O)c2ccc(CN3C(=O)NC4(CCOCC4)C3=O)cc2)cc1 | 40µM | – | ? | 10µM | 2µM | ? | ? | 3.5µM
Cc1cccc(NC(=O)N2CCCC(Cn3c(C4CC4)nc4cccnc43)C2)c1C (stereo not given) | – | – | – | – | – | · | · | ·
O=C(c1ccncc1)N1CCC(N2C(=O)C3(CCCC3)C2c2ccccc2)CC1 (stereo not given) | – | – | – | – | – | · | · | ·
CC(C)NC(=O)C1CCN(C(=O)c2ncn3c2COC(c2ccccc2)C3)CC1 (stereo not given) | – | – | – | – | 3.5µM | – | 4.4µM | 3.5µM
